Compound activity as filed in PubChem BioAssay.
AmpC inh detg: AmpC beta-lactamase inhibition with detergent present; P00811; AmpC hydrolysis of nitrocefin, absorbance 480 nm, 0.01% Triton; Potency, µM (top dose mostly 114 µM), usual class: inhibitors; 0.041% of 370,000 active; note: nearly all actives have a fitted effect of over 25% in size
Target sequence (P00811 whole entry, looked up): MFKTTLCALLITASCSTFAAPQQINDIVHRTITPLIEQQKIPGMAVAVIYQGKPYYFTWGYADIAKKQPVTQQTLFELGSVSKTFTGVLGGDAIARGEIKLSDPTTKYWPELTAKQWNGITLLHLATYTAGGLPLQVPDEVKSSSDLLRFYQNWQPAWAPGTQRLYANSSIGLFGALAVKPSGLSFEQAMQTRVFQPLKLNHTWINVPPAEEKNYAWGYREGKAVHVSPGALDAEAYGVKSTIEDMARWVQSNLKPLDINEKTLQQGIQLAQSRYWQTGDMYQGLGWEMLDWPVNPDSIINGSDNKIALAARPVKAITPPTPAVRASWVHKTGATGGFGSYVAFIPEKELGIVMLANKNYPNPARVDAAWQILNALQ
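20 mM phosphate pH 7.0 + 0.01% (detergent screen) or 0.0001% Triton X-100; 5.3 nM AmpC reagent; cpd preinc 15 min RT; nitrocefin (800 uM stock) to start; A480 q20 s × 4 min; Activity was normalised to no-enzyme and no-compound control wells.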
Sm TGR inh: S. mansoni TGR enzyme inhibition; Potency, µM (top dose mostly 114 µM), usual class: inhibitors; AID 485364; 3% of 360,000 active; purified TGR, DTNB reduction, TNB absorbance 405 nm; note: nearly all actives have a fitted effect of over 60% in size
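First, TGR (20 nM dispensed) and NADPH were mixed with compound. Second, a 15 min room-temperature incubation followed. Third, further NADPH and then DTNB were added to start the reaction. Finally, TNB absorbance was monitored kinetically.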
AmpC no deterg: AmpC beta-lactamase inhibition without detergent; P00811; AmpC nitrocefin hydrolysis, absorbance 480 nm, 0.0001% Triton; Potency, µM (highest dose often 57.1 µM), most hits filed as inhibitors; 0.52% of 330,000 active; note: nearly all actives have a fitted effect of over 20% in size
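20 mM phosphate pH 7.0 + 0.01% (detergent screen) or 0.0001% Triton X-100; 5.3 nM AmpC reagent; cpd preinc 15 min RT; nitrocefin (800 uM stock) to start; A480 q20 s × 4 min; Activity was normalised to no-enzyme and no-compound control wells.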
Numbers stand for hits; . = inactive; ? = inconclusive; / = no result shown. Sampled rows, rich in hits. Any-hit rate of the full collection: about 3.3%. Calls come from the whole dose curve; as a rule, active = well fitted curve in the direction sought with a large enough effect; inconclusive = small, poorly fitted or top-dose-only effect, or another doubt; inactive = no such curve, though single readings can be large; an effect the other way counts as inactive or inconclusive.

SMILES	AmpC inh detg	Sm TGR inh	AmpC no deterg
CCOc1cc(CNCCSc2nnnn2C)ccc1OCc1ccc(Cl)cc1Cl	.	.	/
COc1ccc(NC(=O)CSc2sc3c(O)cc(=O)[nH]c3c2C#N)c(OC)c1	.	.	.
O=C(Cn1cc(SCc2ccccc2F)c2ccccc21)N1CCCCCC1	.	.	/
C=CCN1C(=O)/C(=C/c2cc(C)n(-c3cccnc3)c2C)C(=O)NC1=S	.	?	.
O=C(NCc1ccccc1F)C(=O)NCC(c1ccco1)S(=O)(=O)c1cccs1 (configuration not stated)	.	12.6µM	/
COC(=O)C(N)Cc1ccc(OC)c([N+](=O)[O-])c1 (configuration not stated)	.	.	.
COc1ccc(OC)c(C2C(C(C)=O)=C(O)C(=O)N2CCN2CCOCC2)c1 (configuration not stated)	?	?	.
COc1cc(Br)c(CNCCc2ccc3c(c2)OCO3)cc1OC	?	.	.
Oc1cccc(/C=N/Nc2cc(N3CCOCC3)nc(N3CCOCC3)n2)c1	.	.	.
O=C(Nc1ccc(F)c(F)c1)c1cc(S(=O)(=O)NCc2ccc3c(c2)OCO3)ccc1F	.	.	/
COc1ccc(C2N(C(=O)c3ccccc3)CCN2C(=O)c2ccc(C)cc2)cc1 (configuration not stated)	?	.	.
COc1ccc(C2=NC3(CCCCCC3)N(CC(=O)Nc3cccc(Cl)c3)C2=O)cc1	.	.	/
O=C(Nc1ccc(C(=O)N2CCN(c3ccccc3)CC2)cc1)c1nsc2ccccc12	.	.	/
CCCCNc1nc2ccccc2n1CC(=O)Nc1c(C)cccc1CC	.	.	20µM
Cc1ccc(S(=O)(=O)N2CCN(CCC#N)CC2)cc1	.	.	.
COc1ccc(N=c2ssnc2Cl)cc1	?	56µM	.
COc1ccc(OCC(=O)Nc2ccccc2C(=O)OCc2cc(=O)n3nc(C)sc3n2)cc1	.	.	/
O=C(NCCc1ccccc1)c1ccc2c(c1)CCN2S(=O)(=O)c1ccccc1	.	.	/
COc1cccc(CNC(=O)CCc2nnc3n(C)c(=O)c4sccc4n23)c1	.	.	/
COc1ccnc(CSC(N)=Nc2ccc(F)cc2)c1	.	45µM	.
O=C1CS/C(=N/N=C/c2ccccc2)N1Cc1ccco1	.	40µM	.
COc1cccc(CNC(=O)CCS(=O)(=O)c2cccc3nsnc23)c1	.	.	.
S=C(NCc1ccc2[nH]c3c(c2c1)CCCC3)Nc1ccccc1	.	.	?
COc1ccc(S(=O)(=O)N(C)CC(=O)NCc2ccco2)cc1Cl	.	.	.
Cc1cc(NC(=O)CSc2sc3c(O)cc(=O)[nH]c3c2C#N)ccc1Br	.	?	14µM
SMILES	AmpC inh detg	Sm TGR inh	AmpC no deterg
Cc1cccc(NC(=O)c2ccc3snnc3c2)c1C	.	.	/
CCOC(=O)/C=C/C(=O)OCC(=O)Nc1c(Cl)cccc1Cl	.	20µM	.
O=C(Nc1ccc(-c2csc(Nc3ccccc3)n2)cc1)c1cccc(C(F)(F)F)c1	.	.	3.5µM
Cc1ccccc1OCC(=O)Nc1ccccc1OCc1cc(=O)n2ccccc2n1	.	.	/
CC(CC(=O)NCc1ccc(Cl)cc1Cl)CC1=NS(=O)(=O)c2ccccc2N1 (configuration not stated)	.	.	/
Cc1cc(Cl)ccc1OCC(=O)N1CCC(c2nc3ccccc3o2)CC1	.	.	/
COc1ccc(CNc2nc(-c3ccco3)nn2C(=O)c2ccccc2C)cc1	.	.	/
COC(=O)c1cc2oc3ccccc3c2n1Cc1c(F)cccc1Cl	.	.	/
CCCc1cc(=O)oc2cc(OCC(=O)NCc3cccs3)ccc12	.	.	.
CCCCCC(=O)NNC(=S)NC(=O)c1cccc([N+](=O)[O-])c1	.	1.58µM	.
COc1ccc(Cl)cc1NC(=O)c1noc2c1CCc1ccccc1-2	.	.	/
Nc1c(C(=O)NCC2CCCO2)sc2nc3c(c(-c4ccco4)c12)CC/C3=C\c1ccco1 (configuration not stated)	.	18µM	.
CCC(=O)Nc1cc(-c2cccc(C)c2)nn1-c1ccccc1	.	.	/
CSc1ncc(C(=O)NCc2ccc(F)cc2)c(-c2ccccc2)n1	.	.	/
Cc1cc(-c2nn(-c3ccccc3F)cc2CN2CCC(C(N)=O)CC2)c(C)s1	.	45µM	.
CCC1(C)NC(=O)N(CC(=O)Nc2sc3c(c2C(=O)OC)CCCCC3)C1=O (configuration not stated)	.	.	.
Cc1ccc2nc(-c3ccc(Cl)c(NC(=O)c4ccc5c(c4)OCCO5)c3)oc2c1	.	.	/
O=[N+]([O-])c1cc(-c2ccc(/C=N/n3cnnc3)o2)ccc1Cl	.	.	.
Cc1ccc(-c2nc(CS(=O)(=O)CC(=O)N3CCN(c4ccccc4)CC3)c(C)o2)cc1	.	.	/
CCc1nnc(NC(=O)CSc2sc3c(O)cc(=O)[nH]c3c2C#N)s1	.	35µM	.
O=S(=O)(NC[C@@H]1CCC[C@H](CNS(=O)(=O)c2c(F)cccc2F)C1)c1ccc2c(c1)OCCO2	.	.	.
O=C(Nc1cccc(Cl)c1Cl)c1cc2nc(-c3ccc4c(c3)OCO4)cc(C(F)(F)F)n2n1	.	.	/
COc1cccc(C(=O)Nc2ccc3nc(SCC(=O)N4CCOCC4)sc3c2)c1	.	.	/
O=C(C1=C(O)C(=O)N(CCN2CCOCC2)C1c1cccc(F)c1)c1cc2ccccc2o1 (configuration not stated)	.	45µM	.
Cc1ccc(-c2nc(C)c(CCNC(=O)C(=O)Nc3ccc4c(c3)OCCO4)s2)cc1	.	.	/
SMILES	AmpC inh detg	Sm TGR inh	AmpC no deterg
Cc1c(C(=O)Nc2ccc(F)cc2)oc2ccc(S(=O)(=O)N3CCCCCC3)cc12	.	.	/
COc1ccccc1OCC(=O)N/N=C/C=C/c1ccc([N+](=O)[O-])o1	.	45µM	.
O=C(O)c1cccc(-n2cccc2/C=C2/NC(=O)N(c3ccc(Cl)cc3)C2=O)c1	.	?	12.6µM
COC(=O)c1ccc(S(=O)(=O)NCc2ccco2)n1C	.	35µM	.
Cn1c(=O)c2c(nc(CN3CCC(Cc4ccccc4)CC3)n2CCN2CCOCC2)n(C)c1=O	.	.	.
COCCN(CC(=O)NC1CCCCC1)C(=O)/C=C/C(=O)c1ccc(OC)cc1O	.	.	.
